# PLK1 PBD inh: blocks phosphopeptide binding to human Plk1 polo box domain; AID 693; inhibition, %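 (tested at about 20 µM)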; Plk1 PBD phosphopeptide binding, fluorescence polarization; 97,000 compounds, 0.13% hits; in the data active means inhibition above about 34%, passing the limit was not always enough
# DAT uptake mod: human DAT dopamine uptake with cocaine, either direction; Q01959; LLC-PK1 hDAT cells, [14C]-dopamine uptake with cocaine IC80; actives deviate in either direction; B-score at 10 µM; 110,000 compounds, 1.3% hits; AID 449768;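 active means Z score or B-score, a plate-position-corrected score, falls beyond the plate's 99.7% confidence bounds, in either direction; inactive means both scores lie inside the 99.7% bounds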;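 further: scored against the spread of the other compound wells on the same plate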
# Cav32 inh: human Cav3.2 channel inhibition, primary screen | Cav3.2-expressing cells, Fluo-4 calcium fluorescence FDSS; hits give low values | B-score at 10 µM | 100,000 compounds, 4% hits | AID 449739;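 active means single-dose well whose peak fluorescence ratio is a statistical outlier from its plate by either plate-standardised score or position-corrected B-score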
# Target sequence (O95180 whole entry, looked up): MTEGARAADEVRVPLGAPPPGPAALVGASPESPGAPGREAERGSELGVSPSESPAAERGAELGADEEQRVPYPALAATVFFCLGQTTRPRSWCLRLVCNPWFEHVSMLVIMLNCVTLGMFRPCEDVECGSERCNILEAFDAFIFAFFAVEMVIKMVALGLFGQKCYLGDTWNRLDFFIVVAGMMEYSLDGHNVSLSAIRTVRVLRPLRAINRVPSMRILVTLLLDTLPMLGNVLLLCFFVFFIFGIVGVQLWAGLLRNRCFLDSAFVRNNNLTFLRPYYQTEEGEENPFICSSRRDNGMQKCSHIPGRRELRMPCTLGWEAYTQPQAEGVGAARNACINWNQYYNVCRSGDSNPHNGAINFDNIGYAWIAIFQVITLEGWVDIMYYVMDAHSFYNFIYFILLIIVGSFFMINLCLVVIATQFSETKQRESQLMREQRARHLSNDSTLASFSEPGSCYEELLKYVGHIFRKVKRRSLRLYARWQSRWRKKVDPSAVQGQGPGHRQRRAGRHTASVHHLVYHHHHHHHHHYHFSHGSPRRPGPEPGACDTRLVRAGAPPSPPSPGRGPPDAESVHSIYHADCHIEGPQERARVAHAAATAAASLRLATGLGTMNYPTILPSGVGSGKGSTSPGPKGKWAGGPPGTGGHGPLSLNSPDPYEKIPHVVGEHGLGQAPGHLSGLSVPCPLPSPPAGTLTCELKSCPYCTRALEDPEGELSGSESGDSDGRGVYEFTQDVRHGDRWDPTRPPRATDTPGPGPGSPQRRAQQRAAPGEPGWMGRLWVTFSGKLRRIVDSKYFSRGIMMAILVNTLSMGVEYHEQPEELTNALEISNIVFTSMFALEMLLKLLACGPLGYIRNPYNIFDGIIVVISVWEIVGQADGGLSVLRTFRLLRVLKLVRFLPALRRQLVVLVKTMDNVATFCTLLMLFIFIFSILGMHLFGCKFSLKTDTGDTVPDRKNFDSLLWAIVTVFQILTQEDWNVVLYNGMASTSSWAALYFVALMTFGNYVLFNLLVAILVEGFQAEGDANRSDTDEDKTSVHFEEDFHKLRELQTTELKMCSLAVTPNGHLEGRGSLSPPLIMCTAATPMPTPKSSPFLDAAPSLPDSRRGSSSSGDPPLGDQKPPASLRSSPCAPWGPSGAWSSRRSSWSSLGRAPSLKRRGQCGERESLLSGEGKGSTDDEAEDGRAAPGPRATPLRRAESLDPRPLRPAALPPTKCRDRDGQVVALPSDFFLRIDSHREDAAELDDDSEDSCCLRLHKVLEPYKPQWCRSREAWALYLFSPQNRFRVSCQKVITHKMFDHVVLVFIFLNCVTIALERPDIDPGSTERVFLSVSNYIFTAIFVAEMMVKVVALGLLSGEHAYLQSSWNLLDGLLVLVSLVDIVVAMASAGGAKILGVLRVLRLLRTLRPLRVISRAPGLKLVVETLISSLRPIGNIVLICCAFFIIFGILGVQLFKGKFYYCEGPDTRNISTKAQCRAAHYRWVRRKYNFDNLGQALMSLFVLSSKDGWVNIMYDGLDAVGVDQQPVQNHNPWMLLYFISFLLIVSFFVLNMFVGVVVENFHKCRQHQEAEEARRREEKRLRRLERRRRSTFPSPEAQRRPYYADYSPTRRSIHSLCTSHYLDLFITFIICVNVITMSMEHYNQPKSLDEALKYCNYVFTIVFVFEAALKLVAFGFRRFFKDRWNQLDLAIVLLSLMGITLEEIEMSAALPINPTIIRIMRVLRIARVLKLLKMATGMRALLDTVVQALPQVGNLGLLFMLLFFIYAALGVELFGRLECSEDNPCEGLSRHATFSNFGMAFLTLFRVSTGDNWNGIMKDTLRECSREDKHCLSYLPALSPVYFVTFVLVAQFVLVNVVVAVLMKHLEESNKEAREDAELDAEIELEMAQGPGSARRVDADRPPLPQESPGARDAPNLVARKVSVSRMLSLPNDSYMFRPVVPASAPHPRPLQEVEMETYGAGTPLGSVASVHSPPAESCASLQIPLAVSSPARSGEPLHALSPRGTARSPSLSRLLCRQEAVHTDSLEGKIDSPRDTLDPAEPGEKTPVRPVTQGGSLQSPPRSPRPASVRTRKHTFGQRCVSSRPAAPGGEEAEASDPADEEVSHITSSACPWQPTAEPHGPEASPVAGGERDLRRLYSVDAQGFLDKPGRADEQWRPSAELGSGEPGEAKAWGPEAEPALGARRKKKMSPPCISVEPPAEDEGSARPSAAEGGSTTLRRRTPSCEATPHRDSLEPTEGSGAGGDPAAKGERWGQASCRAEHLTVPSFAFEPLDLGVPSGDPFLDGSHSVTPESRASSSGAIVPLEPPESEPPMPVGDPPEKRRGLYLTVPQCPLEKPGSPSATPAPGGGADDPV
# PTK2B oligo ant: Pyk2 (human) oligomerization antagonism. Q14289. Q293 cells, Pyk2 FERM NanoBiT luminescence; hits give low values. z-score (the deposit names both 25 µM and 10 µM). 99,000 compounds, 0.83% hits;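 active means Z-score of -3 or lower, scaled per plate to the spread of control and sample wells; inactive means z-score above -3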;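 further: negative z-score means lost luminescence so less FERM oligomerization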
# PLK1 kinase inh: blocks human PLK1 kinase activity; recombinant PLK1 kinase, TR-FRET peptide phosphorylation; inhibition, % at 10 µM; 97,000 compounds, 0.53% hits; AID 619;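 active means inhibition of 50% or more in the single-concentration screen; inactive means inhibition below 50%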;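 further: 0% = DMSO max control and 100% = H-89 dihydrochloride min control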
# sdo1 growth: restores growth of sdo1-depleted yeast | S. cerevisiae sdo1-depleted JHY4D growth rescue, OD600 30 h; hits give high values; pdr5 snq2 efflux-pump mutant strain | z-score at 10 µM | 140,000 compounds, 0.21% hits;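 active means z-score above 3 at both the 24 hr and the 30 hr optical density reads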;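 further: z-score against mean and SD of all compound wells on the same plate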
# PLK1 confirm: PLK1 (human) kinase inhibition, confirmed | shares compounds with PLK1 kinase inh | recombinant PLK1 kinase, TR-FRET peptide phosphorylation | inhibition, % at 10 µM | 210 compounds, 20% hits;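 active means inhibition at or above 50% in each of two repeat confirmation tests; inconclusive means one repeat below 50% inhibition, the other above; inactive means both repeats at or below 50% inhibition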;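 further: 0% = DMSO max control and 100% = H-89 kinase-blocked min control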
# Plk1 interf: counter-screen for Plk1 inhibitors: compound assay interference; Plk1 TR-FRET assay interference, compound added post-reaction; inhibition (interference), % at 10 µM; shares compounds with PLK1 kinase inh; 210 tested, under 10 active;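 active means both duplicate runs show 50% or greater inhibition; inconclusive means only one duplicate run shows over 50% inhibition; inactive means both runs show under 50% inhibition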;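 further: 0% = DMSO max control and 100% = H-89 min control inhibited reaction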
# The depositor's hits bear a star; ? = inconclusive; . = no result given. Sampled rows, rich in hits. Any-hit rate of the full collection: about 4.7%.
SMILES,PLK1 PBD inh,DAT uptake mod,Cav32 inh,PTK2B oligo ant,PLK1 kinase inh,sdo1 growth,PLK1 confirm,Plk1 interf
C=CCNc1nc(N)c(C(=O)c2ccc3c(c2)OCO3)s1,12.4,0.439,.,0.2,74.7*,-0.25,74.3*,-45.0
COCCn1c(SC)nnc1-c1c[nH]c2ccccc12,-16.4,1.19,0.758,.,72.8*,0.82,-10.9,-57.9
CCOC(=O)C1CCN(C(=O)CN(c2ccc(OC)cc2)S(=O)(=O)c2c(C)nn(C)c2C)CC1,14.2,1.67,0.115,.,73.3*,0.06,-7.4,-60.2
CC(C)Cc1nc2n[nH]c(N)c2c2c1COC(C)(C)C2,-35.5,-0.233,0.868,0.95,74.9*,1.05,?,-53.6
Cc1c(Cl)cnc(NC(=O)COC(=O)c2cccc(S(=O)(=O)N3c4ccccc4CC3C)c2)c1Cl (stereo not given),.,.,.,.,.,-0.08,.,.
Cc1ccc2c(c1)/C(=N/OC(=O)c1ccc(F)cc1)CCS2,-26.7,-0.636,0.0767,0.9,123.6*,0.35,-2.7,-42.0
O=C(/C(=C(\[O-])c1ccccc1)[n+]1ccc2ccccc2c1)c1ccc(Cl)cc1,.,.,.,.,.,-0.49,.,.
Cc1nc(-c2cccnc2)sc1C(N)=O,-28.8,.,.,1.17,76.0*,-0.78,34.8,-53.5
CCn1c(SC)nnc1-c1c[nH]c2ccccc12,-4.4,1.18,0.992,.,77.1*,0.85,-6.1,-52.3
CCn1ccc(C(=O)Nc2ccc(Cl)cn2)n1,2.1,0.524,-0.625,.,71.2*,0.06,-7.6,-56.6
COc1cc(NC(=S)NCCC(c2ccccc2)c2ccccc2)cc(OC)c1,.,.,.,.,.,-0.06,.,.
Cc1ccc2c(c1)c(C)c(C)n2CC(O)CN1CCCCC1C (stereo not given),7.5,-1.25,0.152,.,70.1*,0.13,-10.6,-52.4
CC1CCN(c2cc(N3CCN(C(=O)c4ccc(F)c(F)c4)CC3)c([N+](=O)[O-])cc2F)CC1,.,.,.,.,.,0.14,.,.
COc1cccc(CNC(=O)C(=O)NCC(c2ccco2)N2CCOCC2)c1 (stereo not given),.,.,.,.,.,0.84,.,.
CCOC(=O)C1=C(CSc2nc3c(cc2C#N)CN(C)CC3)OC(N)=C(C#N)C1c1ccc(Cl)cc1 (stereo not given),-22.6,-0.0166,-0.0973,-0.12,116.1*,-0.3,0.7,-53.5
NS(=O)(=O)c1ccc(Nc2nc(-c3ccc(O)cc3O)cs2)cc1,17.0,-0.17,-0.634,-0.43,71.6*,1.19,?,-44.6
CC(=O)N1CCc2cc(C(=O)CN3CCC(C)CC3)ccc21,-6.0,-0.329,0.433,.,82.3*,1.1,2.7,-46.8
O=c1[nH]cnc2scc(-c3cccs3)c12,0.9,0.334,0.0205,0.61,72.7*,-0.43,64.7*,-48.7
COc1ccc(C2/C=C\CN(C(=O)c3ccc(C)cc3)[C@H](Cc3ccccc3)C(=O)N2Cc2ccc(F)cc2)cc1 (stereo not given in full),.,0.469,-2.73,.,.,.,.,.
CCOc1ccc(/C=N/OCC(=O)NCc2ccc3c(c2)OCO3)cc1OC,.,.,.,.,.,0.53,.,.
O=C(CSc1n[nH]c(-c2ccc(Cl)cc2Cl)n1)Nc1ccccn1,-4.0,.,.,0.83,77.9*,0.85,73.7*,-53.3
Cc1oc(-c2ccc(Cl)cc2)nc1CN1CCCC(C(=O)NCCCN2CCCC2=O)C1 (stereo not given),-33.5,.,.,.,73.1*,1.02,-10.2,-55.6
COn1c(-c2ccccc2)nc2ccc(Cl)cc21,-14.3,-0.473,.,-1.46,-2.4,-0.82,.,.
Cc1c(Br)c([N+](=O)[O-])nn1CC(=O)Nc1c(C)n(C)n(-c2ccccc2)c1=O,.,.,.,.,.,0.41,.,.
COc1ccc(C#Cc2c(-c3ccsc3)oc3ccc(-c4cc(OC)c(OC)c(OC)c4)cc23)cc1,.,-0.698,-0.307,.,.,.,.,.
SMILES,PLK1 PBD inh,DAT uptake mod,Cav32 inh,PTK2B oligo ant,PLK1 kinase inh,sdo1 growth,PLK1 confirm,Plk1 interf
[O-][N+]12CCN(CC1)c1ccccc12,-11.6,-1.25,-0.292,0.29,77.2*,0.32,-5.1,-60.1
Cc1ccc2sc(NC(=O)CN3C(=O)c4ccccc4C3=O)nc2c1C,.,.,.,.,.,-0.93,.,.
CCCCc1nc2n[nH]c(N)c2c2c1CSC(C)(C)C2,-5.4,1.22,0.787,-0.5,70.4*,-1.04,36.2,-46.4
Cc1cc(C)nc(SCC(=O)N/N=C/c2cc(C)n(-c3ccccc3C)c2C)n1,.,.,.,0.05,.,0.36,.,.
NC(=O)c1ccc(C(F)(F)F)n(Cc2ccc(Cl)cc2)c1=O,-19.0,-0.471,1.05,-0.01,81.5*,-1.38,56.0*,-48.6
Cc1onc(-c2ccccc2)c1C(=O)Nc1ccccc1N1CCOCC1,.,0.574,-1.56,-0.53,.,-1.08,.,.
O=C(NCCN1C(=O)C2C3C=CC(C3)C2C1=O)Nc1ccc(Br)cc1 (stereo not given),8.4,0.212,0.0168,.,71.7*,0.79,-4.7,-47.3
CC(C)c1ccc(C2NC(=S)NC3=C2C(=O)CC(C)(C)C3)cc1 (stereo not given),.,.,.,.,.,-0.51,.,.
Cc1cc2c(ccc3[nH]onc32)n1,2.8,-0.651,-0.279,-0.58,71.7*,0.27,38.5,-58.8
COc1ccc(N2CCN(C(=O)c3cc4c(-c5ccc(Cl)cc5)nn(C)c4s3)CC2)cc1,21.6,0.678,-0.455,.,-4.3,-0.33,.,.
CCOC(=O)Cc1csc(NC(=O)CSc2nnnn2-c2ccc(C)cc2C)n1,10.8,0.748,-2.79,-1.01,-14.3,-0.64,.,.
CCc1nc(C)cn1S(=O)(=O)c1cc(Br)c(C)cc1OC,-1.6,-0.0119,.,0.37,-10.4,-0.44,.,.
O=C(O)C1CCCCC1C(=O)NCc1cn2ccccc2n1 (stereo not given),41.4,-0.0146,0.0657,.,70.9*,0.07,-4.8,-48.9
O=c1[nH]cnc2sc(-c3ccccc3)cc12,-23.1,0.529,1.26,1.09,78.4*,-0.31,68.4*,-44.2
Cc1cc(C)cc(NCCC#N)c1,.,.,.,.,.,1.55,.,.
O=C(O)c1cc(NS(=O)(=O)c2ccc(N3CCCCC3)c([N+](=O)[O-])c2)cc(C(=O)O)c1,.,.,.,.,.,0.85,.,.
C=CCn1c(Cc2cccs2)nnc1SCC(=O)Nc1ccc(OC)cc1,29.6,-0.679,-0.451,-0.59,-1.6,-0.88,.,.
N#Cc1c(-c2ccc3c(c2)OCO3)csc1N,8.1,2.3,0.352,2.25,72.0*,-0.15,65.7*,-53.9
Cc1cccc(-n2ncc3c(NCCc4ccc(S(N)(=O)=O)cc4)ncnc32)c1,-5.0,0.646,.,.,71.3*,1.24,-15.8,-56.2
C=CCNC(=O)c1nn2cccnc2c1Cl,3.5,0.924,-0.28,0.9,130.2*,0.61,-4.3,-53.1
COc1ccc(-n2cnnc2SCC(=O)NC2CCCc3ccccc32)cc1 (stereo not given),.,.,.,.,.,-0.46,.,.
CCn1c(-c2cccc(Br)c2)n[nH]c1=S,-3.3,1.02,-0.395,1.34,-7.5,-1.05,.,.
c1ccc(Oc2cc(-c3ccccc3)nc(-c3ccccc3)n2)cc1,.,.,.,.,.,-0.52,.,.
COc1ccccc1N1CCN(S(=O)(=O)c2ccc(F)cc2)CC1,7.7,-0.2,-0.0167,-1.53,81.5*,0.22,-4.0,-53.7
